Screening results (PubChem BioAssay)
In the library only some 3.2% were active in any assay of this set; here they are far more common.
rCAG binder-1 – binds r(CAG) RNA repeats; r(CAG) RNA repeat, TO-PRO-1 dye displacement fluorescence; inhibition, % at 3 µM; actives 1.3% (n = 370,000); AID 651821;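 active = inhibition above the plate cutoff, the mean of all test compounds on that plate plus 3 SD, cut at about 35% in these data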;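 also: 0% = DMSO alone and 100% = 100 µM mitoxantrone as full dye displacement; higher means more dye released from RNA so lower well fluorescence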
bovine MsrA act – bovine methionine sulfoxide reductase A activation. activation, % at 10.6 µM. actives 0.3% (n = 360,000). purified bovine MsrA, absorbance read-out; in the data active = activation above about 7.5%;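 also: 0% = vehicle and 100% = reference activator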
DAGLB inh – diacylglycerol lipase beta (human) inhibition; HEK293T DAGLB membrane lysate, EnzChek fluorogenic substrate; Q8NCG7; AID 504411; actives 0.059% (n = 340,000); inhibition, % at 5.17 µM; in the data active = inhibition above about 34%;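 also: 0% = enzyme with vehicle and 100% = wells lacking enzyme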
Target sequence (Q8NCG7 whole entry, looked up): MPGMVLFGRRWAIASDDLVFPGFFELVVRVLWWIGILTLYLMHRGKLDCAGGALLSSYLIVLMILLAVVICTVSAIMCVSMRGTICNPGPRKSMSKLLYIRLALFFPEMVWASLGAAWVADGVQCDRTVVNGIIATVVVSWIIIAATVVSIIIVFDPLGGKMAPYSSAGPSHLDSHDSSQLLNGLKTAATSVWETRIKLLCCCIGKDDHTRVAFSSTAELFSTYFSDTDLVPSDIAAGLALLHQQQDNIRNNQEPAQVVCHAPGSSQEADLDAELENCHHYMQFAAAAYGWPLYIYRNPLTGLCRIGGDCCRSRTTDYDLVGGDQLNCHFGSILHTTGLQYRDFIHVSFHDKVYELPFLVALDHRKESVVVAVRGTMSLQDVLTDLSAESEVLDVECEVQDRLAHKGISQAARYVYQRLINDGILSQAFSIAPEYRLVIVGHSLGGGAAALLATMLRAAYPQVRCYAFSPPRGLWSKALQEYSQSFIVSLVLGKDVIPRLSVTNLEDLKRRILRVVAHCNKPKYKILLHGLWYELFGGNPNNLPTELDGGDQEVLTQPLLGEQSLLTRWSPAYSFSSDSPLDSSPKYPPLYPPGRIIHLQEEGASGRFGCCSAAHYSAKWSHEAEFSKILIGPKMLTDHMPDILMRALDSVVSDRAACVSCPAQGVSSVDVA
NadD inh – inhibitors of Staphylococcus aureus NadD. purified NadD enzyme, colorimetric absorbance read-out. inhibition, % at 20 µM. actives 0.78% (n = 360,000). AID 602399; in the data active = inhibition above about 26%
MsrA inh – inhibitors of bovine MsrA; inhibition, % at 15.5 µM; actives 0.75% (n = 360,000); purified bovine MsrA, absorbance read-out; in the data active = inhibition above about 4.5%;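 also: 0% = vehicle wells with enzyme and 100% = reference inhibitor wells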
DSG3 Ab inh – human desmoglein-3 autoantibody binding inhibition; P32926; DSG3-coupled beads, scFv-anti-DSG3-GFP binding, flow cytometry; hits give low values; binding (percent of control), % at 10 µM; actives 0.48% (n = 310,000); AID 588358;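 active = binding more than 3 SD below its plate's average and above zero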;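 also: hits lower antibody fragment binding to DSG3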
rCAG bind conf – r(CAG) RNA repeat binding, confirmation; shares compounds with rCAG binder-1; TO-PRO-1 dye displacement fluorescence; inhibition, % at 3 µM; actives 70% (n = 4,300); AID 652065;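 active = inhibition above a per-plate cutoff, the mean inhibition of sample wells plus 3 SD, cut at about 35% in these data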;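 also: loss of TO-PRO-1 fluorescence as compound displaces dye from 1x1 AA loop RNA; 0% = DMSO only wells and 100% = 100 µM mitoxantrone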
dCAG dye counter – counter-screen for rCAG RNA binders: DNA CAG dye complex inhibitors. AID 652068. inhibition, % at 3 µM. actives 94% (n = 4,300). d(CAG) DNA oligo TO-PRO-1 dye displacement, fluorescence. shares compounds with rCAG binder-1;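 active = inhibition above its plate's cutoff, the mean test-well inhibition plus 3 SD, cut at about 4.8% in these data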;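 also: 0% = DNA dye mix with DMSO and 100% = 100 µM mitoxantrone; hits displace the dye from DNA and so lower well fluorescence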
DNA CAG DR – counter-screen for rCAG binders: inhibitors of DNA CAG TO-PRO-1 complex; shares compounds with rCAG binder-1; DNA CAG/GTC duplex TO-PRO-1 dye displacement fluorescence; actives 20% (n = 250); IC50, µM; in the data active = IC50 below about 10 µM
dCAG DNA bind – DNA CAG dye complex inhibition, late stage dose response; actives 80% (n = 30); d(CAG) DNA duplex TO-PRO-1 dye displacement, fluorescence; IC50, µM; AID 720649; shares compounds with rCAG binder-1
rCAG binder-2 – molecules binding r(CAG) RNA repeats, late stage dose response; shares compounds with rCAG binder-1; actives 100% (n = 30); AID 720651; r(CAG) RNA TO-PRO-1 dye displacement, fluorescence; IC50, µM
An asterisk follows results filed as active; i = inactive; · = no result given. Unless noted, no rule for the calls is given here.

SMILES	rCAG binder-1	bovine MsrA act	DAGLB inh	NadD inh	MsrA inh	DSG3 Ab inh	rCAG bind conf	dCAG dye counter	others
O=C(COc1ccccc1Cl)Nc1cc(NC(=O)COc2ccccc2Cl)cc(C(=O)O)c1	9	-6	3	10	-1	99	·	·
CC(C)c1ccc(C2c3[nH]c4ccccc4c3C[C@H]3C(=O)N(c4ccccc4C(=O)N4CCC[C@@H]4C(=O)O)C(=O)N23)cc1 (stereo partly specified)	46*	0	4	25	0	115	71*	28*	DNA CAG DR=>30;dCAG DNA bind=>30;rCAG binder-2=1.9*
CCOC(=O)C1(Cc2ccccc2)CCN(Cc2ccc(C)cc2)CC1	-1	·	·	·	·	·	·	·
CCc1nc2ccc(C(=O)NCCOc3ccc(OC)cc3)cn2c1N(C)Cc1cccs1	1	-9	·	-2	-1	·	·	·
CCN(Cc1cc2cc(OC)ccc2[nH]c1=O)C(=O)Cc1ccc(OC)cc1	-1	-3	1	4	1	102	·	·
O=C(O)Cn1c(=O)c2c3c(sc2n(Cc2ccc(Cl)cc2Cl)c1=O)CCCC3	44*	-1	11	1	0	94	58*	19*
COc1ccc(/C=C2\SC(=S)N(CCCCCC(=O)Nc3cc(C)on3)C2=O)cc1OC	3	-4	-1	4	-1	89	·	·
Cn1c2nc(=O)n(-c3ccccc3)c(=O)c-2nc2c1CCCC2	·	-3	-5	-6	·	101	·	·
Cc1ccc(-c2[nH]nc(N)c2N=Nc2cccc(Cl)c2C)cc1	42*	-2	13	-3	2	105	23	12*
O=S(=O)(Nc1nc(-c2ccco2)c(-c2ccco2)s1)c1ccc(F)cc1F	62*	-1	7	6	1	98	53*	20*
O=C(CCc1ccccc1)N[C@H]1[C@H](OCc2ccccc2)CCC[C@@]12C(=O)N(Cc1ccccc1)c1ccc(-c3ccsc3)cc12	8	·	·	·	·	·	·	·
CN(C)c1ccc(C(=O)NC2CCCCN(Cc3ccc(Cl)cc3)C2=O)cc1 (stereo unspecified)	2	·	·	·	·	·	·	·
Cc1ccccc1CN1[C@@H](C)[C@H](c2ccccc2)Oc2cccc(N3CCCC(C)C3)c2S1(=O)=O (stereo partly specified)	5	·	·	·	-1	·	·	·
Cc1cccc(N2CCN(C(=O)c3ccc4c(c3)CCN4S(C)(=O)=O)CC2)c1C	-1	-4	2	0	1	102	·	·
O=C(O)c1cccc(S(=O)(=O)N2CCCC(c3nc4c(nnn4Cc4ccccc4Cl)c(=O)[nH]3)C2)c1 (stereo unspecified)	43*	-6	2	-3	-1	91	30	9.3*
O=C(O)c1cc(NC(=S)NC(=O)C(c2ccccc2)c2ccccc2)ccc1Cl	41*	4	4	4	1	101	29	6.9*
N#C/C(C(=O)Nc1ccc(Cl)cc1)=C(/S)Nc1ccccc1	56*	-4	12	20	4	74*	71*	24*	DNA CAG DR=i
CC1CCc2c(sc3nc(CN4CCOCC4)nc(NS(=O)(=O)c4cccc([N+](=O)[O-])c4)c23)C1 (stereo unspecified)	62*	0	7	22	2	100	71*	28*	DNA CAG DR=i
O=C(Nc1ccc(Cl)cc1)Nc1ccccc1NS(=O)(=O)c1cccs1	43*	-3	0	0	0	102	39*	10*
COC(=O)C1CN(Cc2ccc(OC)cc2)CCS(=O)(=O)N1Cc1cn(Cc2ccccc2)nn1 (stereo unspecified)	0	·	·	·	·	·	·	·
COc1ccc(OC)c(NC(=O)CSc2sc3c(O)cc(=O)[nH]c3c2C#N)c1	48*	-3	3	11	3	99	22	10*
CN(C)S(=O)(=O)c1cccc(C(=O)Nc2cc3c(cc2C(=O)O)OCCCO3)c1	39*	-1	3	-5	3	104	29	5.2*
O=[N+]([O-])c1cccc(-n2cc3ccc([N+](=O)[O-])cc3n2)c1	8	-4	3	6	-1	99	·	·
CCCCn1c(O)c(/C=C/C=C/C=Nc2ccccc2)sc1=S	40*	-2	7	29	0	93	32	18*
CC(C)CCN1C(=O)c2ccc(C(=O)Nc3ccccc3C(=O)O)cc2C1=O	55*	-3	8	-7	-1	94	80*	51*
SMILES	rCAG binder-1	bovine MsrA act	DAGLB inh	NadD inh	MsrA inh	DSG3 Ab inh	rCAG bind conf	dCAG dye counter	others
Cc1ccc(NC(=O)Nc2cccc(Cl)c2)c(C(=O)O)c1	47*	-2	3	-3	0	99	21	3
O=C(Cc1csc(NC(=O)Nc2cccc(Cl)c2)n1)NC1CCCC1	44*	-5	-3	-1	0	96	18	14*
O=C(NNC(=S)Nc1cccc(C(F)(F)F)c1)c1ccc(Cl)cc1Cl	62*	-4	8	3	0	102	59*	21*
O=C(CCCSc1ccc(Cl)cc1)Nc1cc(S(=O)(=O)N2CCOCC2)ccc1O	40*	-2	-1	14	2	98	49*	16*
O=C(COC(=O)CN1C(=O)NC2(CCCC2)C1=O)Nc1ccccc1C(F)(F)F	-3	0	2	5	-1	101	·	·
COc1ccccc1/C=C1\SC(=S)N(NS(=O)(=O)c2ccc(C)cc2)C1=O	78*	-5	19	5	2	94	69*	33*
O=C(Nc1sc2c(c1C(=O)O)CCCCC2)c1ccccc1	29	-2	5	-6	4	103	·	·
CC(C)=CCc1c2c(c3occ(-c4ccc(O)cc4)c(=O)c3c1O)C=CC(C)(C)O2	36*	-3	-13	4	1	103	31	13*
Cc1cc(C)cc(NC(=O)CSc2ncc(S(=O)(=O)c3ccccc3)c(=O)[nH]2)c1	61*	·	·	·	-1	·	47*	15*
